Rows were chosen to be rich in hits. Some 12% of all compounds tested hit in one or more screens of this group.
AmpC inh detg: qHTS Inhibitors of AmpC Beta-Lactamase (assay with detergent) | AmpC hydrolysis of nitrocefin, absorbance 480 nm, 0.01% Triton | 370,000 tested, 0.041% active | AID 485294, 2010 | Potency, µM (doses to about 114 µM), actives largely listed as inhibitors; note: nearly all actives have a fitted effect of over 25% in size
Target sequence (P00811 whole entry, looked up): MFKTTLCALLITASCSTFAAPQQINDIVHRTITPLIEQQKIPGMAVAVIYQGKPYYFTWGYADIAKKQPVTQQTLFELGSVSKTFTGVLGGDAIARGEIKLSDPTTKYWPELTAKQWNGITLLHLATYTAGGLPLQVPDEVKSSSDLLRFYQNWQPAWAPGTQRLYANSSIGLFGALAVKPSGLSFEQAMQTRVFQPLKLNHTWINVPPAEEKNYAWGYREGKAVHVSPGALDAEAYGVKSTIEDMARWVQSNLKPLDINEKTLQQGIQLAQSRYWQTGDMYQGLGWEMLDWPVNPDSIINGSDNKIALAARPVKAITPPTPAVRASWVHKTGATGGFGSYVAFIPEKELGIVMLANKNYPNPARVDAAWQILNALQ
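AmpC (5.3 nM in the dispensed reagent) in 20 mM phosphate pH 7.0 with 0.01% (detergent screen) or 0.0001% Triton X-100 was preincubated with compounds for 15 min at room temperature. Nitrocefin was then added from an 800 uM solution, and hydrolysis was followed at 480 nm.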
AmpC inh no detg: qHTS Inhibitors of AmpC Beta-Lactamase (assay without detergent); P00811; AmpC nitrocefin hydrolysis, absorbance 480 nm, 0.0001% Triton; Potency, µM (highest dose often 57.1 µM), most hits filed as inhibitors; 330,000 tested, 0.52% active; AID 485341, 2010; note: nearly all actives have a fitted effect of over 20% in size
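20 mM phosphate pH 7.0 + 0.01% (detergent screen) or 0.0001% Triton X-100; 5.3 nM AmpC reagent; cpd preinc 15 min RT; nitrocefin (800 uM stock) to start; A480 q20 s × 4 min; Activity was normalised to no-enzyme and no-compound control wells.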
SARS PLpro yeast: qHTS of Yeast-based Assay for SARS-CoV PLP | S. cerevisiae expressing SARS-CoV PLpro, growth rescue | Potency, µM (doses to about 32.9 µM), hits mostly activators | 330,000 tested, 0.19% active | AID 485353, 2010; calls by dose curve; note: nearly all actives have a fitted effect of over 55% in size
Pf growth 96h: Primary qHTS for delayed death inhibitors of the malarial parasite plastid, 96 hour incubation | 320,000 tested, 6.9% active | AID 504834, 2011 | Potency, µM (top dose mostly 28.7 µM), most hits filed as inhibitors | P. falciparum luciferase reporter growth, 96 h
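Erythrocytes infected with luciferase-expressing P. falciparum were dispensed at 2% hematocrit and 0.05% parasitemia (final), then incubated with compounds 96 hours at 37 C in 5% CO2. Luminescence after detection reagent addition reported growth.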
Pf growth 48h: Primary qHTS for delayed death inhibitors of the malarial parasite plastid, 48 hour incubation | Potency, µM (doses to about 28.7 µM), usual class: inhibitors | P. falciparum luciferase growth in erythrocytes, 48 h | 310,000 tested, 5.9% active | AID 504832, 2011
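Luciferase-expressing P. falciparum in infected erythrocytes (2% hematocrit, 0.1% parasitemia final) in RPMI 1640/0.5% Albumax were exposed to compound for 48 hours at 37 C, 5% CO2; growth read as luminescence.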
Sm TGR inh: qHTS Assay for the Inhibitors of Schistosoma Mansoni Peroxiredoxins. AID 485364, 2010. purified TGR, DTNB reduction, TNB absorbance 405 nm. 360,000 tested, 3% active. Schistosoma mansoni thioredoxin glutathione reductase (TGR), Q962Y6. Potency, µM (top dose mostly 114 µM), hits mostly inhibitors; note: nearly all actives have a fitted effect of over 60% in size
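TGR 20 nM + NADPH 100 uM (dispensed conc.), cpd preinc 15 min RT; start with NADPH (500 uM addition) then DTNB (15 mM addition). Kinetic TNB absorbance, 405 nm filter. Four-parameter Hill fit across titration.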
Hits are given with their value; i = inactive; ? = inconclusive; nt = no result shown; ! = repeats disagree. Unless noted, calls come from the whole dose curve; as a rule, active = well fitted curve in the direction sought with a large enough effect; inconclusive = small, poorly fitted or top-dose-only effect, or another doubt; inactive = no such curve, though single readings can be large; an effect the other way counts as inactive or inconclusive.

SMILES	AmpC inh detg	AmpC inh no detg	SARS PLpro yeast	Pf growth 96h	Pf growth 48h	Sm TGR inh
O=C1CCSC2(C(=O)N(Cc3ccc(F)cc3)c3ccccc32)N1c1ccc(Cl)cc1 (centres undefined)	i	nt	nt	nt	nt	i
O=C(NCCNc1ccc2ccccc2c1)c1cccn2c(=O)c3sccc3nc12	?	i	i	1.9µM	?	i
COc1ccc(Nc2cc(C(=O)N3CCc4ccccc4C3)c3ccccc3n2)c(OC)c1	i	i	i	i	13.1µM	i
COc1ccc(Br)cc1CN(C)C(=O)Cc1ccc(OC)c(S(=O)(=O)N2CCOCC2)c1	i	i	i	6.57µM	?	i
CCOCCCNC(=S)N1CCC(NC(=O)c2ccco2)CC1	i	i	i	i	i	i
O=C(O)CSc1cccc[n+]1[O-]	i	nt	nt	i	i	i
Cc1ccc(OCCCC(=O)Nc2ccc(S(N)(=O)=O)cc2)cc1	i	i	i	15µM	i	i
CC(C)(C)Nc1nc(-c2ccc3c(c2)CCN3C(=O)C2CC2)cs1	i	i	i	i	i	i
COc1ccc(OC)c(COC(=O)c2cc([N+](=O)[O-])ccc2N2CCOCC2)c1	i	i	i	2.9µM	4.7µM	i
CC(C)Cc1cc(C(=O)N2CCN(c3ccc(F)cc3)CC2)no1	i	0.316µM	i	i	i	i
O=C(Nc1ccc(Cl)cc1)Nc1nnc(-c2ccncc2)s1	i	i	i	?	i	i
Cc1cc(Nc2cccc(Cl)c2)n2ncnc2n1	?	i	i	1.7µM	i	i
S=C(Nc1cccnc1)N1CCc2ccccc21	i	i	i	5.2µM	i	i
COc1cc(CNC(=O)c2ccccc2NC(=O)C2=C(C)OCCS2)cc(OC)c1OC	i	i	i	?	13µM	i
Cc1nc(SCC(=O)Nc2ccccc2C)cc(-c2ccccc2)n1	i	nt	nt	nt	nt	i
CCOc1cc(NC(=S)NCC2CCCO2)c(OCC)cc1NC(=O)c1cccc(C)c1 (centres undefined)	i	i	i	12µM	?	i
COc1ccc2oc(C(=O)OCC(=O)NCc3ccco3)c(C)c2c1	i	i	i	i	i	i
CCn1cc(CN2CCN(CCC(C)C)C(CCO)C2)c2ccccc21 (centres undefined)	i	i	i	i	?	i
CCOC(=O)c1cc(NC(=O)c2cccs2)ccc1N1CCOCC1	i	i	i	i	i	i
COc1ccccc1-c1nn(CCC(=O)Nc2ccc(C)cc2)c2nc(C)cc(C)c12	i	nt	nt	nt	nt	i
Cc1ccc(NC(=O)c2cc(S(=O)(=O)N3CCCCC3)c[nH]2)cc1N(C)C	i	nt	nt	nt	nt	i
CCCSc1nc(O)c(C(c2ccc(OC)c(O)c2)c2c(O)nc(SCCC)n(C)c2=O)c(=O)n1C	i	?	i	i	i	12.6µM
CC(=O)OCC(=O)[C@@]12OC3(CCCC3)OC1CC1C3CCC4=CC(=O)C=C[C@@]4(C)[C@]3(F)C(O)C[C@]12C (some centres undefined)	nt	nt	nt	9.5µM	15µM	nt
COc1ccc(C(=O)Nc2nnc(SCc3cc(=O)n4cccc(C)c4n3)s2)cc1	i	nt	nt	nt	nt	i
CC(=O)c1ccc(OCCCC(=O)Nc2cc(S(=O)(=O)N3CCCCC3)ccc2C)cc1	i	i	i	13.1µM	?	i
SMILES	AmpC inh detg	AmpC inh no detg	SARS PLpro yeast	Pf growth 96h	Pf growth 48h	Sm TGR inh
CCOc1cc(S(=O)(=O)N2CCCC2)ccc1Cl	i	i	i	12µM	nt	i
Cc1ccc(-n2c(C)cc(/C=N/NC(=O)CC3(C)OCCO3)c2C)cc1	i	i	i	?	13µM	i
CC(=O)Nc1ccc(S(=O)(=O)N2CCC3(CC2)OCCO3)cc1	i	i	i	9.3µM	i	i
COc1ccccc1-n1c(=O)n(C)c2c(C(N)=O)nc(-c3cc(OC)c(OC)c(OC)c3)nc21	i	nt	nt	nt	nt	i
Cc1ccc2c(c1)[C@H]1[C@H](CO2)[C@H](c2ccccc2)[C@]2(C)C(=O)Nc3cc(F)c(F)cc3C(=O)N12	nt	i	i	nt	nt	nt
Cc1cc(C)c2oc(=O)cc(CN3CCC(C)CC3)c2c1	i	i	i	?	10µM	i
Cc1ccc(OCCn2cc(/C=C(\C#N)C(=O)NCC3CCCO3)c3ccccc32)cc1 (centres undefined)	?	i	i	i	10µM	i
O=C(Cn1c(O)c(/C=C2\C=Nc3ccc(Br)cc32)sc1=O)N1CCCC1	i	i	i	12µM	nt	i
c1ccc2c(c1)NC(c1ccncc1)n1c-2nc2ccccc21 (centres undefined)	i	i	i	i	2.62µM	i
CC1(C)N=C(N)N=C(N)N1c1ccc(Oc2ccc(Cl)cc2)c(Cl)c1	i	i	i	i	0.208µM	i
CN1CCN(c2oc(/C=C/c3ccc(F)cc3)nc2C#N)CC1	i	nt	nt	nt	nt	i
COc1ccc(N2C(=O)NC(=O)/C(=C\c3ccc([N+](=O)[O-])s3)C2=O)cc1	i	i	i	i	i	7.94µM
CC(NCc1cccnc1)c1ccccc1 (centres undefined)	?	i	i	?	i	i
Cc1cc(Nc2ccc(N(C)C)cc2)n2ncnc2n1	?	i	i	i	2.3µM	i
O=C(CN1CCN(S(=O)(=O)c2ccccc2Cl)CC1)NCC1(N2CCOCC2)CCCCC1	i	i	i	?	11.7µM	i
COc1ccccc1CNc1nc(-c2ccco2)nn1S(C)(=O)=O	i	nt	nt	nt	nt	i
COc1ccccc1N1C(=O)N(C(C)=O)C2C1Nc1ccccc1N2C (centres undefined)	?	i	i	?	4.7µM	?
CCOC(=O)c1c(C)[nH]c(C2=NNC(=Nc3ccc(OCC)cc3)SC2)c1C	i	i	i	15µM	?	i
CCC(=O)NCCNc1nc2cc(C)cc(C)c2cc1C#N	i	i	i	i	i	i
CCn1c(SCC(=O)Nc2ccccc2)nnc1-c1ccc(S(=O)(=O)N2CCOCC2)cc1	i	i	i	?	5.2µM	i
CCOC(=O)c1c(-c2ccc(F)cc2)csc1NC(=O)C1CCCO1 (centres undefined)	i	i	i	i	i	i
COc1ccccc1CC(=O)N(CCC#N)CCC#N	i	i	i	i	i	i
CC(C)Oc1ccc(CNC(=O)C(C)n2ccc3cc(S(=O)(=O)N4CCCCCC4)ccc32)cc1 (centres undefined)	i	nt	nt	nt	nt	i
Cn1cc(CN2CCC(O)CC2)c(-c2ccc(Oc3ccccc3)cc2)n1	i	i	i	9.28µM	i	i
